# High-throughput results as filed in PubChem.
# Pf Dd2 growth – Plasmodium falciparum Dd2 growth inhibition; P. falciparum Dd2 growth, SYBR Green, 72 h; Potency, µM (series often up to 28.9 µM), usual class: inhibitors; hit rate 4.3% among 120,000; AID 1347417; active means well fitted inhibition curve with a large enough effect; further: nearly all actives have a fitted effect of over 65% in size
#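 Infected erythrocytes (Dd2, 0.3% parasitemia, 2.5% hematocrit final) are added to compound in RPMI-1640/Albumax II medium, grown 72 h at 37C in low oxygen, then lysed with saponin/Triton-X containing SYBR Green and read by fluorescence.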
# Hits are given with their value; – = inactive; [ ] = remark or other dose. This excerpt belongs to a sample that is enriched for hits.
SMILES,Pf Dd2 growth
O=C1NC(=NC2CCCC2)C2(CCCN(Cc3ccc(F)cc3)C2)N1c1cc(F)cc(F)c1 (stereo not given),7.9µM
Cc1noc(C)c1-c1cc2cc(CN(C)C)oc2c(N2CCN(c3ccccn3)CC2)n1,–
CCN(CC)C(=O)c1sc2c(c1C)c(=O)n(CCc1ccccc1)c(=O)n2Cc1ccc(F)cc1Cl,10µM
O=C(c1ccc(C(F)(F)F)cc1)N1CCC(N2CCCC2=O)CC1,–
Cc1nn(C)c2nc(-c3ccccn3)nc(NCC(c3ccco3)N(C)C)c12 (stereo not given),8.9µM
COCCNC(=O)CN1CCCc2nc(C3CC3)ncc2C1=O,–
COc1ccc2nc(CO[C@H]3CN(Cc4cccc(OC)n4)C[C@H]3F)[nH]c2c1,–
COc1ccc(Cl)cc1C(=O)N1CCC2(CC1)NC(=O)N(c1ccccc1)N2,–
COc1ccc(-c2[nH]ncc2C(=O)NCc2cccc(OC)c2)cc1,–
COC(=O)c1scc(-c2ccc(C)cc2)c1S(=O)(=O)Nc1ccc(N(C)C)cc1,–
Cc1cccc(-c2ccccc2C(=O)N2CCCC(CO)(Cc3ccccc3F)C2)c1 (stereo not given),–
CC(=O)c1ccc(NC(=O)Cn2ccn3nc(-c4ccc(F)cc4)c(CO)c3c2=O)cc1,–
O=C(Nc1cccc(Cl)c1)c1cnc2c(c1)N([S+](=O)([O-])c1cccnc1)CCC2,11µM
COc1ccc(-c2nc(C(C)C)nc3c2CCN(C(=O)c2ccccc2)CC3)cc1,–
COc1ccc(CNC(=O)Cn2ccn3nc(-c4ccc(F)cc4)c(CO)c3c2=O)cc1OC,–
O=C(NC1CCCN(c2cc(-c3ccccc3)[nH]n2)C1)c1c[nH]c2ccccc12 (stereo not given),–
COc1ccc(CCC(=O)N2CCCC2c2nc(C3CCOCC3)no2)cc1 (stereo not given),–
COCCn1c(C)cnc1C1CCNC1 (stereo not given),–
CN(Cc1cnc2ccccc2c1)C(=O)c1ccc(CCC(C)(C)O)cc1,–
COc1cccc([S+](=O)([O-])N2CCNc3cnc(Nc4ccc(N5CCOCC5)cc4)nc3C2)c1,–
CN1CCC([C@@H]2CN(S(=O)(=O)c3ccc4c(c3)CCC4)C[C@H]2C(N)=O)CC1,–
CNC(=O)[C@@H]1C[C@H](Oc2ccccc2)CN1C(=O)COc1ccc(F)cc1,–
Cn1c(=O)c2cc(C(=O)NCCCN3CCN(c4ccccc4F)CC3)sc2c2ccccc21,–[5.79 µM]
Cc1cnc(CCNC(=O)C2CCCC2)n1Cc1ccc(F)cc1,–
CCOc1ccc(C(=O)Nc2ccc(-c3nnc4n3CCCCC4)cc2)cc1OCC,–
SMILES,Pf Dd2 growth
CCCCCC(=O)Nc1nc2c(s1)C[C@@H]1[C@](C)(CO)[C@H](O)CC[C@@]1(C)[C@@H]2CC(=O)N[C@@H](CO)CC(C)C,–
Fc1ccc(-c2cnc([C@@H]3COCCN3Cc3cccnc3)[nH]2)cc1,–
Cc1nc(-c2cn(C3CCCN(C(=O)c4ccccc4F)C3)nn2)no1 (stereo not given),–
COc1ncccc1-c1cc(C(=O)N2CCOCC2)c2c(c1)ncn2C,–
CCc1ccc(CNC(=O)c2cc3cn(C4CCCC4)cc3s2)cc1,–
COc1cccc(NC(=O)C2CCCN(S(=O)(=O)c3c(C)nn(C)c3C)C2)c1 (stereo not given),–
Cc1nc(C)c(C(=O)N2CC(Oc3ccccc3-c3nc(C4CC4)no3)C2)s1,–
O=c1ncn(Cc2ccccc2)c2ccc(NCCOc3ccccc3)nc12,–
COC1CCOC2(CCN(C(=O)Nc3ccccc3F)CC2)C1 (stereo not given),–
Cn1cnc2cc(C(=O)N[C@@H]3COCC[C@@H]3OCc3cscn3)ccc21,–
O=C(N[C@H](c1ccccn1)C1CC(O)C1)c1ccc2c(c1)ncn2CCO (stereo not given in full),–
C#CCNC(=O)C1CCc2nnc(CNC(=O)Nc3cccnc3)n21 (stereo not given),–
COc1cccc(C2CC(=O)Nc3cc4c(cc32)OCO4)c1OC(C)C (stereo not given),–
COc1cc(F)c(CN2CC[C@@](O)(C3CC3)[C@H](C)C2)cc1OC,–
COC(=O)c1ccc2nc(C[C@@H]3C[C@@H](C(C)C)[C@H](CNCc4ccc(OC)cc4O)C=C3C)[nH]c2c1,–
CC(=O)Nc1ccc(C2(C(=O)NCc3ccc(F)cc3)CCC2)cc1,–
O=[S+]1([O-])NCC2(CCN(Cc3ccc(F)cc3)CC2)Nc2ccccc21,8.91µM
CCN(CC)CC(=O)N1CCC(C(=O)Nc2ccc(-c3nc4ccccc4o3)cc2)CC1,10µM
CCCCNC(=O)C1c2ccccc2C(=O)N(Cc2ccccc2)C12CCCC2 (stereo not given),–
CCCCN1C(=O)C(O)(CC(=O)c2ccc(C(C)(C)C)cc2)c2ccccc21 (stereo not given),1.3µM
O=C(c1ccco1)N1CCCCC1c1nc(CCOCC2CC2)no1 (stereo not given),–
Cc1ccc(OCCSc2nc3ccc(NC(=O)c4cccs4)cc3s2)cc1,1µM
Cc1cc(C(=O)N2CCCC(c3nn(C)c(=O)n3-c3ccccc3)C2)no1 (stereo not given),–
Cc1cn(CCn2ccnc2-c2nc[nH]c2C)nn1,–
COc1cc(C(=O)N2CCC[C@H]2c2nc(-c3ccc(F)cc3)no2)cc(OC)c1OC,–
SMILES,Pf Dd2 growth
CC1=C[C@@H](CNC(=O)CC(C)(C)CC(=O)O)[C@H](C(C)C)C[C@H]1Cc1nc2ccncc2[nH]1,–
CC(=O)N1CCC2(CC1)CN(C(=O)CCCNC(N)=O)Cc1ccccc1O2,–
CCCCCNC(=O)c1ccc(CN2C(=O)NC3(CCS(=O)(=O)CC3)C2=O)cc1,–
CCCN(CC1CCOC1)C(=O)Nc1cccc(Cl)c1C (stereo not given),–[5.79 µM]
COc1cccc(CN2CCCC3(CN[S+](=O)([O-])c4ccccc4N3)C2)c1 (stereo not given),–
Cc1nc(N2CCN(C)CC2)ncc1C(=O)N1C[C@@H](C)[C@](O)(C2CC2)C1,–
O=C(NC1CCCCC1)N[C@@H]1C=C(C(=O)N[C@H]2CCCNC2=O)C[C@@H](O)[C@@H]1O,–
COc1ccc(C(=O)Nc2nc3n(n2)C(c2ccccc2)C=C(c2ccccc2)N3)cc1 (stereo not given),–
O=S(=O)(Nc1nc2n(n1)C(c1ccc(F)cc1)C=C(c1ccccc1)N2)c1ccccc1 (stereo not given),–
CCC1CN(Cc2cn(-c3ccccc3C)nc2-c2ccc(OC)c(F)c2)CCO1 (stereo not given),11µM
COc1ccc(Cn2c(C(=O)O)c(CNC3CCC(C)CC3)c3ccc(C)cc32)cc1 (stereo not given),–
CCc1ccc(NC(=O)c2ccc(F)c(S(=O)(=O)N(C)C3CCCCC3)c2)cc1,11µM
FC(F)(F)c1ccc(CN2CC[C@H](c3nnc(-c4ccccc4)o3)C2)cc1,–
COc1cccc(S(=O)(=O)N2CCC3(CC2)N(C)C(=O)CS3=O)c1 (stereo not given),–
CCNC(=O)c1ccc(CSc2nc3ccncc3n2Cc2ccc(F)cc2)cc1,7.9µM
O=C(Cc1ccc(Cl)cc1)Nc1cccc(-c2nnc3n2CCCC3)c1,–
CCOCCCNC(=O)N1CC(Oc2cccc(-c3nc(C)no3)c2)C1,–[5.79 µM]
C=CCS(=O)(=O)NCc1cccnc1N1CCN(c2ccccc2OC)CC1,–
Cc1cccnc1CN1CCN2C(=O)N(Cc3ccc(F)cc3)C[C@H]2C1,–
